# Among all 400,000 compounds or so, about 5,500 (1.4%) were called active. Another 9% or so got no clear call; they are omitted. Calls come from the whole dose curve; as a rule, active = well fitted cell-killing curve with a large enough effect; inconclusive = small, poorly fitted or top-dose-only effect, or effect the other way; inactive = flat fitted curve, though single readings scatter. The entries come from a sample that favours actives as a whole. A call without a number means that no potency is given here.
# Experiment: qHTS assay for MDR1-selective chemotherapeutics: Primary screen using the parental adenocarcinoma cell KB-3-1; note: nearly all actives have a fitted effect of over 60% in size
# Settings: KB-3-1 viability, CellTiter-Glo ATP luminescence, 72 h; series mostly up to 46.1 µM
# Outline: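 Multi-concentration cytotoxicity screen in KB-3-1 cells grown in DMEM lacking phenol red with 10% FBS. After 72 h at 37 °C with compound, ATP-dependent luminescence was recorded.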
# Potency is the fitted concentration of half-maximal effect.
row,Structure (SMILES),Potency
1,O=C(Nc1ccc(Cl)cc1)c1cnn2c1NC(=C1CC1)C=C2C(F)F,inactive
2,CC(NC(=O)c1cc2c(=O)n3ccccc3nc2n(C(C)C)c1=N)c1ccccc1 (stereo unspecified),inactive
3,Cc1cc(C)c(C(=O)CSc2nc(C)cc(=O)[nH]2)c(C)c1,inactive
4,O=C(Cn1cnc2c(cnn2-c2ccccc2)c1=O)NCc1ccccc1,8.2 µM (active)
5,COc1cc(C(=O)Nc2ccc(OCc3cc(=O)n4ccc(C)cc4n3)cc2)cc(OC)c1OC,inactive
6,COc1ccc(CCNC(=O)Nc2ccc3c(c2)c(=O)n(C)n3C)cc1OC,inactive
7,O=C(Cn1nc(CNc2ccc(Cl)cc2)[n+]2c1CCCCC2)c1ccc(Cl)cc1,16.4 µM (active)
8,CCN(CCCNC(=O)CSc1cc(=O)n(C)c2cc(Cl)ccc12)c1cccc(C)c1,inactive
9,CCC(=C/c1sc2ccc3ccccc3c2[n+]1C)/C=C1\Sc2ccc3ccccc3c2N1C,9.2 µM (active)
10,COc1cc(CNCCSc2nnnn2C)ccc1OCc1ccc(Cl)cc1Cl,inactive
11,CCCCC12CN3CC(C)(CN(C1)C3c1ccc(O)c(OC)c1)C2=O (stereo unspecified),inactive
12,Cc1ccc(-c2noc(CSc3nnc(-c4ccc(Cl)cc4)n3C)n2)cc1,inactive
13,CC(C)Oc1ccc(NC(=O)c2cc3ccccc3o2)cc1,inactive
14,O=C(c1cc(Cl)cc(Cl)c1)N1CCC(=O)N(C(COCc2ccccc2)Cc2ccccc2)CC1 (stereo unspecified),inactive
15,CN(C(=N)N)c1ccc(/C=C2\C=Cc3ccccc32)cc1,inactive
16,O=S(=O)(c1ccc(Br)cc1)c1nnn2c1nc(N1CCOCC1)c1sccc12,inactive
17,CC1(C)N=C(N)NC(Nc2ccc(Cl)cc2)=N1,inactive
18,CC(=O)c1ccc(NC(=O)C2CCN(S(=O)(=O)c3c(C)noc3/C=C/c3ccc(C)cc3)CC2)cc1,inactive
19,Cc1nc2nc(NCc3cccc(Br)c3)[nH]n2c(=O)c1Cc1ccccc1,inactive
20,CC1CCCCC1NC(=O)/C(C#N)=C/C=C/c1ccccc1[N+](=O)[O-] (stereo unspecified),5.8 µM (active)
21,COc1cc(C=C(OC(C)=O)c2ccc3c(c2)OCO3)cc(OC)c1OC,inactive
22,O=C(OC/C=C/CSc1nnc(-c2cccc3ccccc23)o1)c1ccc(F)cc1,inactive
23,CCN(CCCNC(=O)c1cc2c(=O)n(CC)c3ccccc3c2s1)Cc1ccccc1,inactive
24,CCc1cccc(C)c1NS(=O)(=O)c1ccc(-c2cc(C)no2)s1,1.16 µM (active)
25,O=C(CNS(=O)(=O)c1cccs1)N1CCN(c2ccccc2Cl)CC1,inactive
26,Cc1ccc2c(c1)C1CN(C)CCC1N2S(=O)(=O)c1ccc(Oc2ccc([N+](=O)[O-])cc2)cc1 (stereo unspecified),18.4 µM (active)

row,Structure (SMILES),Potency
1,CCCCNC(=O)c1cc(-c2ccc(Cl)c(Cl)c2)on1,inactive
2,O=C1CC(c2ccc(F)cc2F)c2cc3c(cc2N1)OCO3 (stereo unspecified),inactive
3,COc1cccc(N2CCN(S(=O)(=O)c3cc(Br)cc4c3N(C(=O)C3CC3)CC4)CC2)c1,inactive
4,Cc1ccc(C=O)cc1Cl,inactive
5,COc1cc(OC)c(OC)cc1/C=C/c1nc2ccccc2c(=O)n1-c1ccc(Br)c(C)c1,inactive
6,Cc1ccc([N+](=O)[O-])cc1S(=O)(=O)N1CCCN(C)CC1,inactive
7,CCc1nn(CC(=O)N2CCN(c3ccc(Cl)cc3)CC2)c(=O)c2cc3occc3n12,inactive
8,OCc1cnc(SCc2ccc(F)cc2)n1Cc1ccc(F)cc1,inactive
9,Cc1nn(-c2ccccc2)c(C)c1NC(=O)COc1ccc(Cl)cc1Cl,5.17 µM (active)
10,Oc1c(C(c2ccc(F)cc2)N2CCN(Cc3ccccc3)CC2)sc2nc(-c3ccco3)nn12 (stereo unspecified),inactive
11,CCCN1CCc2nc(N3CCN(C)CC3)ncc2C1,inactive
12,COc1ccccc1N1CCN(C(=O)c2cc(=O)c3cc(C)cc(C)c3o2)CC1,0.206 µM (active)
13,Cc1ccc(NC(=O)COC(=O)C2CC2)cc1S(=O)(=O)N1CCOCC1,inactive
14,COc1ccc(-c2cc(NCc3ccc(F)cc3)n3cnnc3n2)cc1,inactive
15,CC(=O)Nc1ccc(NC(=O)CSc2nnc3c4cc(Br)ccc4n(C)c3n2)cc1,inactive
16,Brc1cccc[n+]1Cc1cccc(C[n+]2ccccc2Br)c1,inactive
17,COc1ccc(OC)c(CNC(=O)Cn2nc(C)c3c(C)n(-c4ccccc4)nc3c2=O)c1,inactive
18,CC1CC(C)CN(C(=O)CSc2ccsc2[N+](=O)[O-])C1 (stereo unspecified),inactive
19,CCOC(=O)CSC1=Nc2ccccc2C2=NC(CCC(=O)NCc3ccc(F)cc3)C(=O)N12 (stereo unspecified),inactive
20,COc1ccc(NC(=O)CSc2nc3ccccc3[nH]2)cc1,inactive
21,Cc1ccc(C(=O)N/C(=C/c2ccc(-c3cccc([N+](=O)[O-])c3)o2)C(=O)NCCCN(C)C)cc1,inactive
22,COc1ccccc1/C=C/C=N/n1c(-c2ccc(Cl)cc2Cl)n[nH]c1=S,inactive
23,Cc1ccccc1CNC(=O)c1cccc(NC(=O)c2nsc3ccccc23)c1,inactive
24,Cc1ccc(N2CCN(C(=S)Nc3cc(C)ccn3)CC2)cc1,inactive
25,Cc1ccc(C(=O)Nc2cc3c(cc2N2CCCC2)n(C)c(=O)c(=O)n3C)cc1,inactive
26,O=C(CSc1oc(-c2ccccc2)nc1S(=O)(=O)c1ccc(Br)cc1)NC1CCCCC1,inactive

row,Structure (SMILES),Potency
1,COc1cccc(CNC(=O)c2nnn(CC(=O)Nc3cc(C)ccc3C)c2N)c1,inactive
2,Cn1c(=O)c2c(nc(NCCc3ccccc3)n2Cc2ccccc2Br)n(C)c1=O,inactive
3,Oc1ccc(Br)cc1C1C=C(c2ccc3c(c2)OCO3)NC(c2ccc(Cl)cc2)N1 (stereo unspecified),inactive
4,COc1cc2ccccc2cc1C(=O)Nc1cccc(-c2nc3ccccc3o2)c1,inactive
5,Cc1cc(C(=O)CSc2nc(N)cc(=O)[nH]2)c(C)n1CCc1ccc(Cl)cc1,inactive
6,Cc1ccc(CNS(=O)(=O)c2ccc(C(=O)N(C)C)s2)cc1,inactive
7,CCOC(=O)/C(=C\c1ccc([N+](=O)[O-])cc1)C(=O)c1cc(C(C)=O)c(Nc2ccccc2)s1,3.26 µM (active)
8,CN1C(=O)c2ccccc2Sc2ccc(NC(=O)Cc3ccc(Cl)cc3)cc21,inactive
9,NC(=O)C1CCN(c2ncc(-c3ccc(Cl)cc3)s2)CC1,inactive
10,CN(C)c1ccc(/C=C/c2c3ccccc3nc3ccccc23)cc1,inactive
11,COc1ccc(Cl)cc1NC(=O)CN(C)C(=O)c1ccc2n[nH]nc2c1,inactive
12,COc1ccc(CCNc2ncnc3onc(-c4ccc(Cl)cc4)c23)c(OC)c1,inactive
13,O=C(/C=C/c1ccccc1)N1CCN(Cc2cc(=O)n3nc(-c4ccccc4F)sc3n2)CC1,inactive
14,CN(C)c1ccc(/C=c2\[nH]c(=O)/c(=C/c3ccc(N(C)C)cc3)[nH]c2=O)cc1,inactive
15,COc1cc(CNCCN(C)C)ccc1OCc1c(F)cccc1Cl,inactive
16,CCCCOC(=O)CSc1ncnc2sc3c(c12)CCC(C)C3 (stereo unspecified),inactive
17,Cc1ccc(C)c(N2CCN(C(=O)Cn3ncc4c(=O)oc5ccc(C)cc5c43)CC2)c1,inactive
18,CC1CN(C(=O)N2CCC(C(=O)NCc3ccco3)CC2)c2cc(Cl)ccc2O1 (stereo unspecified),inactive
19,COc1ccc(-c2cc(NC(C)=O)c3ncc(-c4cc(OC)c(OC)c(OC)c4)n3c2)cn1,5.8 µM (active)
20,CN(C)Cc1cn(-c2ccccc2)nc1-c1ccccc1,inactive
21,COc1cc(/C=N/O)cc(Br)c1OCc1cccc(Cl)c1,14.6 µM (active)
22,CCOCCCNC(=O)c1c(NC(=O)Cc2coc3c(C)c(C)ccc23)sc2c1CCC2,inactive
23,OC(Cc1ccc2ccccc2n1)c1ccc(Cl)c(Cl)c1 (stereo unspecified),inactive
24,O=[N+]([O-])c1ccc(C=Nc2ccc(Cl)cc2Cl)s1,16.4 µM (active)
25,CCn1c(/C=C/c2ccc([N+](=O)[O-])o2)nc2ccccc2c1=O,3.26 µM (active)
26,NC(N)=Nc1nc2ccc(Br)cc2c(=O)[nH]1,inactive

row,Structure (SMILES),Potency
1,CCc1nn(-c2cc(Oc3cccc4ccccc34)nc(-c3ccccc3)n2)c(N)c1C#N,5.8 µM (active)
2,Cn1c(=O)c2c(nc(Oc3ccc(C#N)cc3)n2Cc2ccc(Cl)cc2Cl)n(C)c1=O,inactive
3,CN(C)c1ccc(C=Nc2ccc(/C=C/c3ccnc4ccccc34)cc2)cc1,inactive
4,CCc1cccc(C)c1NC(=S)N(CCCN1CCN(C)CC1)Cc1cccs1,inactive
5,CCOC(=O)C(Cc1ccccc1)NC(=O)CCc1c(C)nc2c(c(C)nn2-c2ccc(C)c(C)c2)c1C (stereo unspecified),inactive
6,COc1ccc(NS(=O)(=O)c2ccc(NC(C)=O)cc2)cc1OC,14.6 µM (active)
7,C=CCn1c(SCC(=O)NC(=O)Cc2ccccc2)nc2ccccc2c1=O,inactive
8,OC(CBr)CN1CCCCC1 (stereo unspecified),inactive
9,Cc1ccc(Cc2cnc(NC(=O)/C(C#N)=C/c3ccc(-c4cccc([N+](=O)[O-])c4)o3)s2)cc1,14.6 µM (active)
10,O=C(c1ccc(Br)cc1)N(Cc1cccs1)c1ccc(F)cc1,inactive
11,CCOc1ccccc1CNC(=O)c1cnc2c(-c3ccc(OCC)c(OCC)c3)c(C)nn2c1C,inactive
12,O=C(COC(=O)c1cnc(Cl)c(Cl)c1)NCc1ccco1,inactive
13,O=C(Nc1nnc(C2CC(=O)N(c3ccc(Cl)cc3)C2)s1)c1ccco1 (stereo unspecified),inactive
14,COc1ccc(Nc2ncc(C(=O)N3CCN(c4ccccc4OC)CC3)c3ccccc23)cc1,inactive
15,Cc1onc(-c2ccccc2Cl)c1C(=O)OCc1nnc(-c2ccccc2)o1,inactive
16,O=C(COC(=O)c1ccccc1O)NCc1ccco1,inactive
17,O=C(NCc1ccc2c(c1)OCO2)c1cc([N+](=O)[O-])ccc1N1CCOCC1,5.17 µM (active)
18,COc1ccc(C(C)=O)cc1CSc1nc2nc(C)cc(C)n2n1,inactive
19,COc1cccc(-c2cnc3c(NC(C)=O)cc(-c4cc(F)ccc4OC)cn23)c1,16.4 µM (active)
20,NS(=O)(=O)c1ccc(CNC(=O)c2cnccn2)cc1,inactive
21,COc1cc(OC)cc(C(=O)N[C@H](C(=O)OCC(=O)NC(C)c2ccccc2)C(C)C)c1 (stereo partly specified),inactive
22,Cc1ccc(C)c(N2CCN(C(=O)C3CCC(CNS(=O)(=O)c4cccs4)CC3)CC2)c1 (stereo unspecified),inactive
23,CNC(=O)CN1C(=O)c2cccnc2Sc2ccccc21,inactive

# Reference: PubChem BioAssay AID1347075 (National Center for Advancing Translational Sciences (NCATS), 2019)
